Experimental data: ChEMBL document CHEMBL1961873, “Compounds: GSK PKIS; Assays: Nanosyn kinase panel” (2012)

Tests used:
[1] = target: T1, Aurora kinase A (Homo sapiens) (UniProt O14965); conditions: at 1 µM;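 also: values are mean percent inhibition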
T1 sequence (whole entry): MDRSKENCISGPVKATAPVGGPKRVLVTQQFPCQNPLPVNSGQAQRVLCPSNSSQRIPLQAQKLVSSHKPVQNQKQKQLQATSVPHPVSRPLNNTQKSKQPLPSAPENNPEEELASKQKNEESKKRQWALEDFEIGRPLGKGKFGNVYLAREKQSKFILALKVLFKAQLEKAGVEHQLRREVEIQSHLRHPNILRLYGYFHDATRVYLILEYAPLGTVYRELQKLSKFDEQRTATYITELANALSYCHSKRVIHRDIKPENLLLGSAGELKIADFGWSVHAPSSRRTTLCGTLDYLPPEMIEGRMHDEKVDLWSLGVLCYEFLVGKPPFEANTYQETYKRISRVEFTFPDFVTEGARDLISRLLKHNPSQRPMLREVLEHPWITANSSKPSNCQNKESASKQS

[2] = target: Aurora kinase B (Homo sapiens) (UniProt Q96GD4); conditions: at 0.1 µM
[3] = target: Aurora kinase B (Homo sapiens) (UniProt Q96GD4); conditions: at 1 µM
[4] = target: T2, Aurora kinase C (Homo sapiens) (UniProt Q9UQB9); conditions: at 0.1 µM
T2 sequence (whole entry): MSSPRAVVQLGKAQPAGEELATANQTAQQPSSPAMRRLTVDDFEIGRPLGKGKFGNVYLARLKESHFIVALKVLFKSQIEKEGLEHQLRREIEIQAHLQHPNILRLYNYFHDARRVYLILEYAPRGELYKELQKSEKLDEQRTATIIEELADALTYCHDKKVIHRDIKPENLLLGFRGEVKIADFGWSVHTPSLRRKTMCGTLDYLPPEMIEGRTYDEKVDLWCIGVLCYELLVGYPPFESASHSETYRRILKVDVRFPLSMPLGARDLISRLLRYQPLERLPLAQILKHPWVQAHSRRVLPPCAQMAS

[5] = target: T2, Aurora kinase C (Homo sapiens); conditions: at 1 µM
[6] = target: Serine/threonine-protein kinase 10 (Homo sapiens) (UniProt O94804); conditions: at 0.1 µM
[7] = target: Serine/threonine-protein kinase 10 (Homo sapiens) (UniProt O94804); conditions: at 1 µM
[8] = target: T3, Mitogen-activated protein kinase kinase kinase kinase 2 (Homo sapiens) (UniProt Q12851); conditions: at 0.1 µM
T3 sequence (whole entry): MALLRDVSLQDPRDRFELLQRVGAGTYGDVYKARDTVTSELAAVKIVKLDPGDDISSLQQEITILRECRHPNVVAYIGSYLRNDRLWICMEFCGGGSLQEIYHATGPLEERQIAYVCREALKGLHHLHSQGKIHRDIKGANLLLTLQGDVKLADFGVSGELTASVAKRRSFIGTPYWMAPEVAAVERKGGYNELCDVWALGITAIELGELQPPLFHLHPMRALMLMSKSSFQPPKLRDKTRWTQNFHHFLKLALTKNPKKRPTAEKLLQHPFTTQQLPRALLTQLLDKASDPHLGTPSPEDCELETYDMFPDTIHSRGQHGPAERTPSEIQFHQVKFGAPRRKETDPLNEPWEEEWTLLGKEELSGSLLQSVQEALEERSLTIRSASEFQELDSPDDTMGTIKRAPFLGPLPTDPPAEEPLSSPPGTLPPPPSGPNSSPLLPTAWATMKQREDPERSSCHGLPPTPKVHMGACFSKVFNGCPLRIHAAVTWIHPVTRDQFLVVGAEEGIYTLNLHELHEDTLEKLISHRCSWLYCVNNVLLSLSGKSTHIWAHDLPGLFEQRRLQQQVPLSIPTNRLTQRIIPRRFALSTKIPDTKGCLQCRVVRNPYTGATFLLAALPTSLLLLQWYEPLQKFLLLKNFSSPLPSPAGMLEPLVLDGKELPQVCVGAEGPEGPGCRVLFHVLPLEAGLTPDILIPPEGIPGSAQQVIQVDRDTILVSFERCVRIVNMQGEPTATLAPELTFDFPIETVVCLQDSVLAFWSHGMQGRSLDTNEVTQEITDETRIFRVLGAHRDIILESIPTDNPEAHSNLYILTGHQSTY

[9] = target: T3, Mitogen-activated protein kinase kinase kinase kinase 2 (Homo sapiens); conditions: at 1 µM
[10] = target: Mitogen-activated protein kinase kinase kinase kinase 4 (Homo sapiens) (UniProt O95819); conditions: at 0.1 µM
Sequence of Mitogen-activated protein kinase kinase kinase kinase 4 (Homo sapiens) (O95819 2-1239 limits assumed): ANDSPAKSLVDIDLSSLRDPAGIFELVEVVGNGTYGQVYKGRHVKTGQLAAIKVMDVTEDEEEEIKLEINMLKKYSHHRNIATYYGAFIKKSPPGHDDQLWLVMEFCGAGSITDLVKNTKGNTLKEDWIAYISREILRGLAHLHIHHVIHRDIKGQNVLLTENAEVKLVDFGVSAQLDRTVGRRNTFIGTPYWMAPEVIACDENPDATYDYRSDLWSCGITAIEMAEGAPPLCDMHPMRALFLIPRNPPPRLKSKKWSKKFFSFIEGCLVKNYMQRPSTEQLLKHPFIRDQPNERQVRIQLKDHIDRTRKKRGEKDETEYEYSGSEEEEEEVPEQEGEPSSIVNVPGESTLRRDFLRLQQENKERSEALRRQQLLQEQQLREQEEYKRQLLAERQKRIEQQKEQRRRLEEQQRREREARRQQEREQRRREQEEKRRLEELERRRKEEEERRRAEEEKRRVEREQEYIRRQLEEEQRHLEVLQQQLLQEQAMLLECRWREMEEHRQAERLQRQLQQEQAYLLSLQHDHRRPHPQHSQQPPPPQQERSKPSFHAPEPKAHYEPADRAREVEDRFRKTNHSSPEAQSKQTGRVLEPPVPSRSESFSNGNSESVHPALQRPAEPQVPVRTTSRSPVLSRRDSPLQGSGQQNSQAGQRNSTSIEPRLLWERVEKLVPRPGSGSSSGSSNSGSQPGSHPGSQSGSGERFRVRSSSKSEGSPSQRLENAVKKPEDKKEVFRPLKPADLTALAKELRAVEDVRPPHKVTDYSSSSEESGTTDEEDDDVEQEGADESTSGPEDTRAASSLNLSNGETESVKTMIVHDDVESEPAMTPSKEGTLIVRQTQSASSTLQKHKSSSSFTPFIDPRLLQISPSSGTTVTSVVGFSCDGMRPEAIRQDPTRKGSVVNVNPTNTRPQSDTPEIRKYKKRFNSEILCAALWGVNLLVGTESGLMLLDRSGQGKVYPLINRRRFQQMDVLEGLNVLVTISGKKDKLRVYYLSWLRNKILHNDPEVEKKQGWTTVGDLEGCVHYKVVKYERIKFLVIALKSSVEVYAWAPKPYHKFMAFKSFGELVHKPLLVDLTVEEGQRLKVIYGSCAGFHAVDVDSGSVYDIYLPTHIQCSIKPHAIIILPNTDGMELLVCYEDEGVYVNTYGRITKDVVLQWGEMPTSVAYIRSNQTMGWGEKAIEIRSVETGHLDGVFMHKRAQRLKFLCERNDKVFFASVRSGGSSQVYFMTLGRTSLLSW

Sequence of Aurora kinase B (Homo sapiens) (Q96GD4 whole entry): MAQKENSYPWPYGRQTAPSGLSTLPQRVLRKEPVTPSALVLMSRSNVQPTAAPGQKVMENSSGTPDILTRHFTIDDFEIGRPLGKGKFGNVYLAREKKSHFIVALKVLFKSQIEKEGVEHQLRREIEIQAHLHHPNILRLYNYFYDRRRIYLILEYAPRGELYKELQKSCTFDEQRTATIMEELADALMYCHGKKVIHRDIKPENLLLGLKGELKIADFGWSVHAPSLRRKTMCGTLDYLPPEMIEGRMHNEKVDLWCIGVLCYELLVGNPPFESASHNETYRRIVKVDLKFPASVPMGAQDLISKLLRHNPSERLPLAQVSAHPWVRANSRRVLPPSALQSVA
Sequence of Serine/threonine-protein kinase 10 (Homo sapiens) (O94804 whole entry, looked up): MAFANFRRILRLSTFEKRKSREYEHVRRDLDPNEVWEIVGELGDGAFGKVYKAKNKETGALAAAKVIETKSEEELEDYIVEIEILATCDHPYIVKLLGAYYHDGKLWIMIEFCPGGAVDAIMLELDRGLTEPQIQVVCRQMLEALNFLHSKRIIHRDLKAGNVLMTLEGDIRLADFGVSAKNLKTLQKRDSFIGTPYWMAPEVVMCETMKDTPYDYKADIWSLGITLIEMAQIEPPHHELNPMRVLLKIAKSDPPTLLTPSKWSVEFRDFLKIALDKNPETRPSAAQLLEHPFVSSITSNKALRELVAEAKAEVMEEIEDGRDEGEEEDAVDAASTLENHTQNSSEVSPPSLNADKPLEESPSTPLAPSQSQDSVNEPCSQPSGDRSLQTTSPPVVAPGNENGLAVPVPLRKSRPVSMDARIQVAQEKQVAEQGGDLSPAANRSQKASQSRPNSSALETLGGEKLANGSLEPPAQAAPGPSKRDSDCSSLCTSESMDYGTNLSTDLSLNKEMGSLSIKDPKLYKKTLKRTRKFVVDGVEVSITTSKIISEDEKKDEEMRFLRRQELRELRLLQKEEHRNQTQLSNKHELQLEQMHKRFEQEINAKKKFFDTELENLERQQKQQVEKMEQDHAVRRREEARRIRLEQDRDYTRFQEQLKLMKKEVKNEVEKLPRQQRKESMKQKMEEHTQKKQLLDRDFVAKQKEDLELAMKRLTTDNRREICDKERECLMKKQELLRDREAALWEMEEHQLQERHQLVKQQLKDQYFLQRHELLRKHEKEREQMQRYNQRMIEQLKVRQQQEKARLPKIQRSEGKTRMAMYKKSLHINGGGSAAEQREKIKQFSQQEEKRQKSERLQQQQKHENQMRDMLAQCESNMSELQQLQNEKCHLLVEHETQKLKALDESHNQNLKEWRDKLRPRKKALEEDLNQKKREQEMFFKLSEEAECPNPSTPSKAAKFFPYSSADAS

| SMILES | inhibition [1] [%] | inhibition [2] [%] | inhibition [3] [%] | inhibition [4] [%] | inhibition [5] [%] | inhibition [6] [%] | inhibition [7] [%] | inhibition [8] [%] | inhibition [9] [%] | inhibition [10] [%] |
| --- | --- | --- | --- | --- | --- | --- | --- | --- | --- | --- |
| Oc1cccc(-c2nc(-c3ccccc3)[nH]c2-c2ccncc2)c1 | 4.61 | 3.38 | 8.4 | 2.05 | -2.07 | 4.37 | 16.6 | 0.57 | 4.27 | 4.05 |
| C[C@@H](Oc1cc(-n2cnc3ccc(OC[C@@H](O)CO)cc32)sc1C(N)=O)c1ccccc1Cl | 2.13 | 0.7 | 1.36 | -1.38 | -2.42 | 48.1 | 85.7 | 3.67 | 16.4 | -0.19 |
| CC(C)c1ccc(Nc2nccc(-c3cnn4ncccc34)n2)cc1 | 65.8 | 7.65 | 43.1 | 5.11 | 74.6 | 3.13 | 8.29 | 1.97 | 23.4 | 4.8 |
| COc1cccc(-n2ncc3c(N/N=C/c4ccc(C)cc4)ncnc32)c1 | 11.8 | 4.27 | 6.65 | 1.92 | 4.66 | 5.12 | 10.9 | 0.91 | 4.23 | 4.74 |
| ON=C1CCc2cc(-c3nc(C4CCNCC4)[nH]c3-c3ccncc3)ccc21 | 2.73 | 0.1 | 3.15 | -0.7 | 10.1 | 19.7 | 63.6 | 1.74 | 4.29 | 3.95 |
| CS(=O)(=O)Nc1cccc(-c2ccc3c(NC(=O)C4CC4)n[nH]c3c2)c1 | 12.4 | 1.84 | 3.58 | 1.43 | 15.6 | 3.13 | 10.2 | 1.94 | 2.98 | 2.8 |
| CN1CCN(C(=O)c2ccc(NC(=O)Nc3ccc(N(C)c4ccnc(Nc5ccc(CS(C)(=O)=O)cc5)n4)cc3)cc2)CC1 | 85.9 | 68.5 | 72.8 | 88.4 | 95.3 | 26.3 | 67.7 | 4.67 | 32.7 | 13 |
| c1ccc(Cc2nc3ccc(Nc4ncnc5ccccc45)cc3[nH]2)cc1 | 11.6 | 5.89 | 11 | 4.08 | 7.02 | 4.04 | 8.14 | 0.75 | 6.22 | 4.28 |
| Cc1nc(-c2ccccc2)n2nc(NCCCN3CCOCC3)ncc12 | 5.63 | 1.82 | 8.37 | 1.43 | 12.1 | 4.62 | 7.49 | 2.45 | 2.48 | 1.62 |
| COC(=O)Nc1nc2cc(Oc3ccc(NC(=O)Nc4cccc(Br)c4)cc3)ccc2[nH]1 | 7.48 | 8.64 | 21 | 11.4 | 42.5 | 20.5 | 34.2 | 3.41 | 10.2 | 3.09 |
| Cc1cc(-c2ccccn2)cc(C)c1/C=C/c1cncc(-c2nn[nH]n2)c1 | 5.71 | 2.09 | 7.42 | 4.2 | 19.6 | 6.35 | 13.7 | -1.16 | 3.53 | 2.48 |
| COc1cc(/C=N/Nc2ncnc3c2cnn3C(C)C)ccc1O | 37.7 | 3.34 | 15.5 | 1.77 | 13.8 | 3 | 21.7 | 2.5 | 9.5 | 7.32 |
| Cc1cc(Cl)cc2c1NC(=O)C2=NNc1ccc(S(N)(=O)=O)cc1 | 4.36 | 4.55 | 6.64 | 2.52 | -3.99 | 1.5 | 7.34 | 1 | 0.54 | 12.7 |
| COC(=O)c1cncc(/C=C/c2c(C)cc(O)cc2C)c1 | 8.18 | 2.38 | 9.6 | 2.3 | -1.31 | 5.36 | 26.2 | 0.34 | 4.75 | 3.73 |
| COc1cccc(-n2nc(C)c3c(N/N=C(\C)c4ccncc4)ncnc32)c1 | 0.79 | 2.73 | 3.95 | 0.6 | 4.15 | 0.54 | 3.61 | -0.39 | 0.32 | 1.37 |
| O=S(=O)(CCOCc1ccc(-c2ccc3ncnc(Nc4ccc(OCc5cccc(F)c5)c(Cl)c4)c3c2)o1)c1ccccc1 | 2.01 | 2.69 | 7.69 | -0.03 | 5.99 | 2.38 | 5.21 | 0.66 | 3.12 | 6.19 |
| O=C(Nc1ccc(Oc2ccc3[nH]c(NC(=O)c4ccco4)nc3c2)cc1)Nc1cc(C(F)(F)F)ccc1F | 15.1 | 5.43 | 38.8 | 8.04 | 82.4 | 35.6 | 76.7 | 2.98 | 28.9 | 0.47 |
| Cc1ccc(NC(=O)CC2CC2)cc1-c1ccc(C(=O)NCC2CC2)cc1 | 8.68 | 0.07 | 6.1 | 1.19 | -2.19 | 3.11 | 8.8 | 0.05 | 3.42 | 2.06 |
| CCS(=O)(=O)c1ccc(OC)c(Nc2nccc(N(C)c3ccc4c(C)n[nH]c4c3)n2)c1 | 6.77 | 3.25 | 7.33 | 6.61 | 28.2 | 43.4 | 83 | 0.17 | 12.7 | 4.51 |
| NS(=O)(=O)c1cccc(-c2cc3ccncc3cc2OCc2ccccc2)c1 | 16.9 | 7.33 | 17.9 | 8.37 | 12.4 | 8.31 | 10.8 | 3.01 | 10.2 | 7.44 |
| COc1ccc(-c2nn3ncccc3c2-c2ccnc(Nc3cccc(C(F)(F)F)c3)n2)cc1 | 5.62 | 1.05 | 5.57 | 1.98 | 5.91 | 6.76 | 12.3 | 2.11 | 1.6 | 3.02 |
| c1ccc(Nc2ncc(-c3ccccc3)o2)cc1 | 15.2 | 3.84 | 10.3 | 0.81 | 16 | 3.84 | 9.44 | 1.03 | 5.7 | 5.9 |
| Cc1ccc(C(=O)NC2CC2)cc1-c1ccc2[nH]ncc2c1 | -1.72 | -2.69 | -0.44 | -3.29 | 0.5 | -0.03 | -1.42 | -1.74 | 5.05 | -2.51 |
| FC(F)(F)c1ccc(-c2nn3ncccc3c2-c2ccnc(Nc3ccc4c(c3)OCCO4)n2)cc1 | 29.2 | 7.15 | 11.2 | 4.98 | 12.1 | 10.5 | 30.1 | 6.41 | 6.88 | 3.6 |
| COC(=O)c1ccc2c(c1)C(=Cc1cc(Br)c(O)c(Br)c1)C(=O)N2 | 80.4 | 2.96 | 8.43 | -0.01 | 15.2 | 6.1 | 10.6 | 1.53 | 4.06 | 45.5 |
| COc1cc(Nc2nccc(-c3cnn4ncccc34)n2)cc(OC)c1 | 94.2 | 20.5 | 71 | – | 94.4 | 5.8 | 27.3 | 28.5 | 72.7 | 26.1 |
| Cc1cc(O)cc(C)c1/C=C/c1cncc(C(=O)N(C)C)c1 | 13.3 | 7.28 | 14.7 | 3.08 | 2.63 | 3.87 | 7.88 | 2.39 | 6.67 | 6.12 |
| CN(C)C(=O)O[C@H]1CN[C@H](C#Cc2cc3ncnc(Nc4ccc(OCc5cccc(F)c5)c(Cl)c4)c3s2)C1 | 9.61 | 3.92 | 7.39 | 2.15 | 8.8 | 4.18 | 8.61 | 0.82 | 2.78 | 3.45 |
